Reference: PubChem BioAssay (EPA / NIEHS)
Inconclusive results are not listed. Activity calls are given as the source filed them. The calls were made as follows, unless noted: active = hit-call score of the fitted dose curve at least 0.9, where 1 is the maximum; inconclusive = response in the unintended direction; inactive = score below 0.9.

Tests used:
[1] = Tanguay_ZF_120hpf_EYE_legacy: (Legacy) Oregon State University Tanguay Lab 120 Hour Post-fertilization zebrafish Assay for Eye Malformation (AID 2283636);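 also: binary presence or absence of eye malformation scored by brightfield in 120 hpf larvae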
Summary of the method: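 Dechorionated wild-type Tropical 5D zebrafish embryos were exposed statically from 6 hpf, one per well, to 120 hpf at 28C in sealed, foil-covered plates with 0.64% DMSO. Eye malformation was scored present/absent by brightfield microscopy against DMSO controls.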

[2] = Tanguay_ZF_120hpf_SNOU_legacy: (Legacy) Oregon State University Tanguay Lab 120 Hour Post-fertilization zebrafish Assay for Snout Malformation (AID 2283637)
Summary of the method: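 Tropical 5D wild-type zebrafish embryos, dechorionated with pronase at 4 hpf, were exposed singly from 6 hpf to 120 hpf statically at 28C in 0.64% DMSO. Snout malformation was scored present/absent by brightfield microscopy, fitted against DMSO.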

[3] = Tanguay_ZF_120hpf_JAW_legacy: (Legacy) Oregon State University Tanguay Lab 120 Hour Post-fertilization zebrafish Assay for Jaw Malformation (AID 2283638);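 as to AC50: active means more embryos with jaw malformation than DMSO controls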
Summary of the method: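 Wild-type 5D embryos, chorion removed at 4 hpf, dosed singly from 6 hpf; 28C static, sealed, foil-covered, to 120 hpf. Endpoint: jaw defect yes/no (brightfield); mortality excludes scoring.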

[4] = Tanguay_ZF_120hpf_OTIC_legacy: (Legacy) Oregon State University Tanguay Lab 120 Hour Post-fertilization zebrafish Assay for Otic Vesicle Malformation (AID 2283639)
Summary of the method: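 Otic vesicle malformation is read as a yes/no morphology call at 120 hpf. Exposure is static at 28C with 0.64% (vol/vol) DMSO; embryos that die are excluded from non-mortality endpoints.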

[5] = Tanguay_ZF_120hpf_PE_legacy: (Legacy) Oregon State University Tanguay Lab 120 Hour Post-fertilization zebrafish Assay for Pericardial Edema (AID 2283640);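 as to AC50: potency for increased incidence of pericardial edema versus DMSO baseline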
Summary of the method: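 Zebrafish larvae are exposed from early development to 120 hpf at 28C, with 0.64% DMSO final. Each surviving larva receives a yes/no pericardial edema call by brightfield imaging, analysed relative to the DMSO baseline.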

[6] = Tanguay_ZF_120hpf_BRAI_legacy: (Legacy) Oregon State University Tanguay Lab 120 Hour Post-fertilization zebrafish Assay for Brain Malformation (AID 2283641)
Summary of the method: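 Static exposure of staged wild-type embryos until 120 hpf, kept at 28C with light excluded and final DMSO of 0.64% (vol/vol). Presence or absence of brain malformation was noted under brightfield; mortality precluded scoring.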

[7] = Tanguay_ZF_120hpf_SOMI_legacy: (Legacy) Oregon State University Tanguay Lab 120 Hour Post-fertilization zebrafish Assay for Somite Malformation (AID 2283647)
Summary of the method: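 Somitogenesis defects are recorded as binary calls in whole larvae at 120 hpf after continuous static chemical exposure starting at 6 hpf in dechorionated 5D embryos. DMSO serves as negative control and baseline.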

[8] = Tanguay_ZF_120hpf_PIG_legacy: (Legacy) Oregon State University Tanguay Lab 120 Hour Post-fertilization zebrafish Assay for Pigmentation Malformation (AID 2283650)
Summary of the method: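 Tropical 5D wild-type zebrafish embryos, dechorionated with pronase at 4 hpf, were exposed singly from 6 hpf to 120 hpf statically at 28C in sealed, dark plates with 0.64% DMSO; pigmentation scored present/absent by brightfield microscopy, fitted against DMSO.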

[9] = Tanguay_ZF_120hpf_CIRC_legacy: (Legacy) Oregon State University Tanguay Lab 120 Hour Post-fertilization zebrafish Assay for Circulatory Malformation (AID 2283651)
Summary of the method: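 Using wild-type Tropical 5D zebrafish, we exposed dechorionated embryos from 6 to 120 hpf in embryo medium with 0.64% DMSO. Circulatory defects were scored as present or absent; 5uM trimethyltin chloride served as positive control.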

[10] = read-out: kallikrein-3 (KLK3), KLK3 (gene 354); assay: LTEA_HepaRG_KLK3: Life Technologies and Expression Analysis (LTEA) Assay for kallikrein-3 (KLK3) using HepaRG (AID 2283652; active = hit-call score of the fitted dose curve at least 0.9, where 1 is the maximum; inactive = score below 0.9); details: mRNA level, 48 h; actives raise or lower the signal
Summary of the method: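 Differentiated human HepaRG cells in serum-free induction medium exposed 48 h in duplicate, eight-point half-log series from 100 uM in 0.5% DMSO. KLK3 mRNA by qRT-PCR, normalised to ACTB, GAPDH, POLR2A; bidirectional fit versus DMSO.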

[11] = read-out: solute carrier (SLC22A6), SLC22A6 (gene 9356); assay: LTEA_HepaRG_SLC22A6: Life Technologies and Expression Analysis (LTEA) Assay for solute carrier (SLC22A6) using HepaRG (AID 2283653; active = hit-call score of the fitted dose curve at least 0.9, where 1 is the maximum; inactive = score below 0.9); details: mRNA level, 48 h; actives raise or lower the signal
Summary of the method: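 Gene-expression endpoint in HepaRG hepatic cells: duplicate 8-point concentration-response, highest 100 uM, 48 h treatment in serum-free medium with 0.5% DMSO. SLC22A6 expression measured by qRT-PCR, normalised to ACTB/GAPDH/POLR2A.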

[12] = Tanguay_ZF_120hpf_SWIM_legacy: (Legacy) Oregon State University Tanguay Lab 120 Hour Post-fertilization zebrafish Assay for Swim Bladder Malformation (AID 2283654);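 also: swim bladder malformation in each larva scored yes or no under brightfield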
Summary of the method: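 Dechorionated Tropical 5D wild-type embryos, placed singly from 6 hpf, were statically exposed at 28C to 120 hpf with 0.64% DMSO final; swim bladder malformation was scored present/absent by brightfield microscopy, gain of signal relative to DMSO controls.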

[13] = Tanguay_ZF_120hpf_TRUN_legacy: (Legacy) Oregon State University Tanguay Lab 120 Hour Post-fertilization zebrafish Assay for Truncated Body (AID 2283655)
Summary of the method: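 Single dechorionated zebrafish embryos received test chemical from 6 hpf in 0.64% DMSO, kept at 28C. At 120 hpf, brightfield inspection noted any truncated body.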

[14] = Tanguay_ZF_120hpf_NC_legacy: (Legacy) Oregon State University Tanguay Lab 120 Hour Post-fertilization zebrafish Assay for Notochord and Tail Malformation (AID 2283656)
Summary of the method: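 Dechorionated 5D zebrafish, 1/well from 6 hpf; static exposure to 120 hpf, 28C, sealed, dark; final DMSO 0.64% v/v. NC scored binary (present/absent); dead embryos not scored. Fit vs DMSO baseline, gain direction.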

[15] = read-out: solute carrier (SLC10A1), SLC10A1 (gene 6554); assay: LTEA_HepaRG_SLC10A1: Life Technologies and Expression Analysis (LTEA) Assay for solute carrier (SLC10A1) using HepaRG (AID 2283657; active = hit-call score of the fitted dose curve at least 0.9, where 1 is the maximum; inactive = score below 0.9); details: mRNA level, 48 h; actives raise or lower the signal
Summary of the method: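 Differentiated HepaRG cells were plated 48 h, then exposed in serum-free induction medium for 48 h to 8 concentrations (top 100 uM, half-log steps, 0.5% DMSO). SLC10A1 mRNA was quantified by qRT-PCR normalized to ACTB, GAPDH, POLR2A; bidirectional fit versus DMSO.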

[16] = read-out: matrix metalloproteinase-1 (MMP1), MMP1 (gene 4312); assay: LTEA_HepaRG_MMP1: Life Technologies and Expression Analysis (LTEA) Assay for matrix metalloproteinase-1 (MMP1) using HepaRG (AID 2283658; active = hit-call score of the fitted dose curve at least 0.9, where 1 is the maximum; inactive = score below 0.9); details: mRNA level, 48 h; actives raise or lower the signal
Summary of the method: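 In this screen, human liver HepaRG cultures receive each chemical in duplicate for 48 h (top 100 uM, 0.5% DMSO). MMP1 expression is then quantified by TaqMan qRT-PCR with ACTB/GAPDH/POLR2A normalization.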

[17] = test system: Thyroperoxidase (TPO), gene 54314; assay: CCTE_Simmons_AUR_rTPO: CCTE's Amplex UltraRed Assay for Thyroperoxidase (TPO) Inhibition, Simmons Lab (AID 2283662);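 also: potency for loss of signal meaning inhibition of peroxidase activity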
Summary of the method: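 Rat thyroid microsomal TPO + 25 uM AUR in 200 mM K phosphate; cpd 5 nM–87.5 uM [final], 8 conc, 0.5% DMSO; 300 uM H2O2 starts rxn; 37C dark 30 min; endpoint FI 544/590 nm; n=3.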

[18] = CCTE_Simmons_CellTiterGLO_HEK293T: Viability Assessment in CCTE's Assays for Thyroperoxidase (TPO) Inhibition, Simmons Lab (AID 2283665);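 also: cells exposed to compound for 24 h before readout; actives reduce ATP signal below DMSO vehicle meaning cytotoxicity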
Summary of the method: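 Cytotoxicity counter-screen: human HEK293T cells in low-serum (1% FBS) medium receive test chemical, 5 nM to 87.5 uM final, for 24 h; ATP is quantified by luciferase luminescence.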

[19] = Tanguay_ZF_120hpf_CFIN_legacy: (Legacy) Oregon State University Tanguay Lab 120 Hour Post-fertilization zebrafish Assay for Caudal Fin Malformation (AID 2283649)
Summary of the method: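 Single dechorionated 5D wild-type embryos are dosed at 6 hpf (final DMSO 0.64%) and held statically at 28C. Caudal fin malformation is recorded as present or absent at 120 hpf under brightfield, excluding dead embryos.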

[20] = Tanguay_ZF_120hpf_PFIN_legacy: (Legacy) Oregon State University Tanguay Lab 120 Hour Post-fertilization zebrafish Assay for Pectoral Fin Malformation (AID 2283648);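 also: each larva judged yes or no for fin defect by brightfield with dead larvae skipped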
Summary of the method: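 Tropical 5D wild-type embryos, dechorionated with pronase at 4 hpf, were placed singly in wells at 6 hpf and statically exposed until 120 hpf at 28C, sealed and dark, with 0.64% (vol/vol) final DMSO; pectoral fin malformation scored present/absent.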

CCCOC(=O)c1cc(O)c(O)c(O)c1
outcome [1]: inactive | outcome [2]: inactive | outcome [3]: inactive | outcome [4]: inactive | outcome [5]: inactive | outcome [6]: inactive | outcome [7]: inactive | outcome [8]: inactive | outcome [9]: inactive | outcome [10]: inactive | outcome [11]: inactive | outcome [12]: inactive | outcome [13]: inactive | outcome [14]: inactive | outcome [15]: inactive | outcome [16]: inactive | AC50 [17]: 0.772 µM (active) | AC50 [18]: 22.6 µM (active)

NC(=O)c1nc(-c2cccc(-c3cc(F)ccc3OCC(F)(F)C(F)(F)F)c2)n[nH]1
AC50 [1]: 9.38 µM (active) | AC50 [2]: 25.8 µM (active) | AC50 [3]: 28.7 µM (active) | AC50 [4]: 27.8 µM (active) | AC50 [6]: 26 µM (active) | AC50 [7]: 25.8 µM (active) | outcome [19]: inactive | AC50 [8]: 26.7 µM (active) | AC50 [9]: 27.3 µM (active) | AC50 [12]: 26.4 µM (active) | AC50 [13]: 27 µM (active) | outcome [14]: inactive

COc1cccc([C@H](O)C2CCN(CCc3ccc(F)cc3)CC2)c1OC
outcome [1]: inactive | AC50 [2]: 45.8 µM (active) | outcome [3]: inactive | outcome [4]: inactive | AC50 [5]: 38.7 µM (active) | outcome [6]: inactive | outcome [7]: inactive | outcome [19]: inactive | outcome [13]: inactive | outcome [14]: inactive

CC(O)CC(C)(C)O (stereo unspecified)
outcome [1]: inactive | outcome [2]: inactive | outcome [3]: inactive | outcome [4]: inactive | outcome [6]: inactive | outcome [7]: inactive | outcome [19]: inactive | outcome [8]: inactive | outcome [9]: inactive | outcome [12]: inactive | outcome [13]: inactive | outcome [14]: inactive

COCC(C)OCC(C)OCC(C)O (stereo unspecified)
outcome [1]: inactive | outcome [2]: inactive | outcome [3]: inactive | outcome [4]: inactive | outcome [6]: inactive | outcome [7]: inactive | outcome [20]: inactive | outcome [19]: inactive | outcome [8]: inactive | outcome [9]: inactive | outcome [12]: inactive | outcome [13]: inactive | outcome [14]: inactive

Cc1ncc(CO)c(CO)c1O
outcome [1]: inactive | outcome [2]: inactive | outcome [3]: inactive | outcome [4]: inactive | outcome [5]: inactive | outcome [6]: inactive | outcome [7]: inactive | outcome [20]: inactive | outcome [19]: inactive | outcome [8]: inactive | outcome [9]: inactive | outcome [12]: inactive | outcome [13]: inactive | outcome [14]: inactive

Clc1cc(Cl)c2c(c1)N=C1CCCCCN1C2
outcome [1]: inactive | AC50 [2]: 8.56 µM (active) | outcome [3]: inactive | outcome [4]: inactive | outcome [6]: inactive | outcome [7]: inactive | outcome [20]: inactive | outcome [19]: inactive | outcome [8]: inactive | outcome [9]: inactive | outcome [12]: inactive | outcome [14]: inactive

CC(C)(C)c1cc(/C=C2\SC(N)=NC2=O)cc(C(C)(C)C)c1O
outcome [1]: inactive | outcome [2]: inactive | outcome [3]: inactive | outcome [4]: inactive | outcome [5]: inactive | outcome [6]: inactive | outcome [7]: inactive | outcome [20]: inactive | outcome [19]: inactive | outcome [8]: inactive | outcome [12]: inactive | outcome [13]: inactive | AC50 [17]: 5.18 µM (active) | AC50 [18]: 8.58 µM (active)

O=C(O)c1ccccc1-n1cc(C(=O)O)c(=O)c2cc(Nc3c(F)cc(F)cc3Cl)c(Cl)cc21
outcome [1]: inactive | outcome [2]: inactive | outcome [3]: inactive | outcome [4]: inactive | outcome [6]: inactive | outcome [7]: inactive | outcome [20]: inactive | outcome [19]: inactive | outcome [9]: inactive | outcome [12]: inactive | outcome [14]: inactive
